The text below walks through data of PubChem BioAssay AID372 (MTDP, 2006).

SMILES strings stand for the structures. Among all 100,000 compounds or so, about 770 (0.77%) were called active. This excerpt belongs to a sample that is enriched for actives. A number with no mark means an inactive call. Rule as the data show it: active = inhibition above about 50%; inactive = the rest.

This test concerns the target Gag-Pol polyprotein (Human immunodeficiency virus type 1 group M subtype B (isolate HXB2)) (UniProt P04585). Description: RNase H inhibition, HIV 1 Gag Pol polyprotein, FRET biochemical assay, screening (AID 372). The note with it: HIV-1 RT RNase H, FRET RNA/DNA substrate fluorescence; at 10 µM; active compounds read high.
As for `CCC1CCc2c(sc(NC(=O)c3ccc(Br)o3)c2C(=O)OC)C1` (configuration not stated), the inhibition (as a rule, the change of the read-out against control, counted positive when it falls) was 13%. As for `Cc1cc(NC(=O)c2ccc(F)cc2)ccc1NC(=O)c1ccccc1`, the figure is 0%. Consider `O=C1/C(=C\c2cc3c(cc2[N+](=O)[O-])OCO3)SC(=S)N1c1ccccc1`, for which the inhibition is 24%. As for `COc1cc(C)cc2oc(=O)c(Cc3ccccc3)c(C)c12`, the figure is 22%; as for `O=C(NC(=S)Nc1cccc(-c2nc3ncccc3o2)c1)c1cccc(Cl)c1`, 23%. Then `COc1ccc(C(=O)Nc2cccc(-c3nc4cc(C)c(C)cc4o3)c2)cc1[N+](=O)[O-]`, with 52% (active); and `CCOC(=O)c1c(NC(=O)c2cc(-c3ccc(C)c(C)c3)nc3ccccc23)sc(C(N)=O)c1C`, with 5%.

For the molecule `COc1cc([N+](=O)[O-])ccc1-c1ccc(C(=O)Nc2ccc(NC(C)=O)cc2)o1`, the inhibition was 26%. Regarding `O=C1/C(=C\c2ccc(O)c(O)c2)SC(=S)N1c1cccc2ccccc12`, the inhibition was 72% (active). With `CCc1ccccc1N/C=C(\C#N)c1nc(-c2ccc(Cl)cc2)cs1`, the inhibition is 8%.

As for `CC(=O)N1c2ccccc2C(C)=CC1(C)C`, the inhibition is 3%. Regarding `Cc1ccc(C(=O)NC(=S)Nc2ccc(-c3nc4ccccc4s3)cc2)cc1C`, the inhibition was 35%. Then `O=C1OC(c2ccccc2)=C/C1=C/c1ccc([N+](=O)[O-])cc1`, with 2%; and `Cc1ccc(S(=O)(=O)/N=C2/C=C(Sc3nnnn3-c3ccccc3)C(=O)c3ccccc32)cc1`, with 43%. Then `COc1ccc(/C=C\C(=O)c2c(-c3ccccc3)c3cc(C)ccc3[nH]c2=O)cc1OC`, with 18%; and `Cc1ccc(N2NC(=O)/C(=C/c3ccc(O)c(O)c3)C2=O)cc1`, with 51% (active); and `Cc1cc(Cl)ccc1OCC(=O)Nc1cc(Cl)c(Cl)cc1Cl`, with 5%. For `CCOC(=O)C1=C(c2ccccc2)S/C(=C2/C(=S)C(C)(C)N(C(C)=O)c3ccc(OC)cc32)S1`, the inhibition was 22%. For the molecule `Cc1ccc(C)n1-c1ccc(C(=O)O)cc1O`, the inhibition is 8%. As for `COc1ccc(C2CC(=O)C3=C(C2)Nc2ccccc2NC3c2c(F)cccc2Cl)cc1` (configuration not stated), the inhibition was 24%.

Take `COc1ccc(C2=CC(=O)C=CC2=O)cc1`: the inhibition is 75% (active). Turning to `CCOc1ccc(/C=C(/C#N)c2ccc(Cl)cc2)cc1Cl`, the inhibition was 54% (active). On to `Cc1cc(/C=N/NC(N)=S)c(C)n1-c1cccc([N+](=O)[O-])c1`, for which the inhibition is 52% (active).

On to `CCc1ccc(C2Nc3ccc4ccccc4c3C3=C2C(=O)CC(C)(C)C3)cc1` (configuration not stated), for which the inhibition is 19%. Then `Cc1ccc(C)n1-c1ccc(Cl)cc1C(=O)O`, with 16%; and `CCOc1ccc(C(=O)NCc2cccnc2)cc1Br`, with 0%; and `Cc1cccc(/C=C2\C(=O)NC(=O)N(c3cccc(Br)c3)C2=O)c1`, with 10%. As to `O=C(COc1ccc(Br)cc1Cl)Nc1ccc2c(c1)OCO2`, the inhibition was 18%. For the molecule `O=C(Nc1nnc(C(c2ccccc2)c2ccccc2)s1)Nc1ccc(Cl)cc1Cl`, the inhibition was 52% (active).

Regarding `O=C(Nc1nnc(CSCc2ccccc2F)s1)Nc1ccc(Cl)cc1Cl`, the inhibition was 53% (active). Then `COc1cc([N+](=O)[O-])ccc1-c1ccc(/C=C2\C(=O)N(c3ccc(S(N)(=O)=O)cc3)N=C2C)o1`, with 53% (active); and `COc1ccccc1/C=N/NC(=O)C(C)Sc1nc(C)cc(C)n1` (configuration not stated), with 14%; and `O=C(Nc1ccc(S(=O)(=O)N2CCOCC2)cc1)c1ccccc1Cl`, with 0%. As for `Cc1ccccc1C(=O)NC(=S)Nc1ccc2c3c(cccc13)CC2`, the figure is 21%. As for `NNC(=O)c1cc(C(=O)O)nc2ccc(Br)cc12`, the figure is 6%; as for `CCOC(=O)C1=C(C)N=c2s/c(=C\c3ccc(-c4ccc(Cl)cc4)o3)c(=O)n2C1c1cc(OC)ccc1OC` (configuration not stated), 7%.

With `Cc1ccc(-c2cc(C(F)(F)F)n3nc(C(N)=O)c(Cl)c3n2)cc1`, the inhibition was 11%. As to `Cc1ccc2oc(-c3cccc(NC(=O)c4ccc(-c5ccc([N+](=O)[O-])cc5)o4)c3C)nc2c1`, the inhibition is 20%. Then `Cc1cccc(CSCc2nnc(NC(=O)Nc3ccc(Cl)cc3)s2)c1`, with 31%; and `COc1ccc(C2CC(=O)C3=C(C2)NC(C)=C(C(=O)OCC(C)C)C3c2cc3c(cc2Cl)OCO3)cc1` (configuration not stated), with 10%. Then `Cc1ccc2nc(-c3ccc(NC(=S)NC(=O)c4ccc([N+](=O)[O-])cc4)cc3)oc2c1`, with 50% (active); and `Cc1cc(/C=C2/C(=O)NC(=O)N(Cc3ccco3)C2=O)c(C)n1-c1ccc([N+](=O)[O-])cc1`, with 14%. `CCOc1ccc(N(CC(=O)NCCSCc2ccccc2)S(=O)(=O)c2ccccc2)cc1`: the inhibition is 10%. Then `Cc1ccc(/C(O)=C/c2nc3ccccc3oc2=O)o1`, with 54% (active); and `COC(=O)c1ccc(/C=C2\SC(=NCc3ccccc3)N(Cc3ccccc3)C2=O)cc1`, with 59% (active). Then `Cc1cc(C)cc(N(CC(=O)NCCSCc2ccc(Cl)cc2)S(C)(=O)=O)c1`, with 57% (active); and `COc1c(Cl)cc(C(=O)Nc2cccc(-c3nc4cc(C)cc(C)c4o3)c2)cc1Cl`, with 20%; and `CCOc1ccc(NC(=O)c2ccc([N+](=O)[O-])o2)cc1`, with 17%. Then `CC(C)(C)c1cc(CCC(=O)NCCO)cc(C(C)(C)C)c1O`, with 0%; and `COCCCNC(=O)COc1ccc(Cl)cc1C`, with 10%. As to `Cc1ccc(-n2nc3ccc(NC(=O)c4ccc([N+](=O)[O-])c(C)c4)cc3n2)cc1Cl`, the inhibition is 44%. Turning to `COc1cc(/C=C2\SC(N)=NC2=O)cc(Br)c1OCc1cccc2ccccc12`, the inhibition is 30%. As for `O=C(/C=C/c1ccco1)Nc1cccc(-c2nc3ccccc3o2)c1`, the figure is 10%.

Turning to `CCOC(=O)C1=C(C)N=c2s/c(=C\c3ccc(-c4ccc(Cl)cc4)o3)c(=O)n2C1c1ccc(SC)cc1` (configuration not stated), the inhibition is 0%. Turning to `N#C/C(=C\c1cccc([N+](=O)[O-])c1)c1nc(-c2cc3cc([N+](=O)[O-])ccc3oc2=O)cs1`, the inhibition was 7%. As for `N#C/C(=C\c1cc(Br)c(O)c(Br)c1)C(=O)Nc1ccccc1Br`, the inhibition was 14%. As for `Cc1cc(C)cc(OCCOc2cccc(/C=C3\SC(=S)NC3=O)c2)c1`, the figure is 45%; as for `O=C(COc1ccc(Br)cc1)Nc1ncc(S(=O)(=O)c2ccc([N+](=O)[O-])cc2)s1`, 19%. As for `COc1ccc2ccccc2c1/C=N/NC(=O)c1ccc(-c2ccccc2)cc1`, the figure is 13%; as for `Cc1ccnc(NS(=O)(=O)Cc2ccccc2)c1`, 3%; as for `Cc1cccc(C(=O)N2N=C(c3ccc(F)cc3)CC2(O)C(F)(F)F)c1` (configuration not stated), 0%. In the case of `O=C(Nc1nnc(CSCc2ccc(Cl)cc2Cl)s1)Nc1ccc(Cl)cc1Cl`, the inhibition is 33%. Take `O=C(Nc1ccc2oc(-c3ccc(F)cc3Cl)nc2c1)c1cc(Cl)ccc1Cl`: the inhibition was 18%. As for `O=C1C=CC(=NS(=O)(=O)c2cc(Cl)ccc2Cl)C=C1`, the figure is 46%; as for `S=c1[nH]c2ccccc2n1CCOc1ccc(Cl)cc1`, 39%; as for `CCC1CCc2c(sc(NC(=O)c3ccc([N+](=O)[O-])cc3Cl)c2C(=O)OC)C1` (configuration not stated), 0%. On to `Cc1ccc(/C=C2\SC(=S)N(CCc3ccccc3)C2=O)cc1`, for which the inhibition is 3%. As for `CC1=C(C(=O)OC2CCCCCC2)C(c2ccccc2)NC(=O)N1` (configuration not stated), the figure is 14%; as for `CC(=O)C(=Nc1ccc(C)cc1C)NNc1cc(C(N)=O)c(Cl)cc1Cl`, 70% (active); as for `Cc1nnc(N/N=C/c2cccc([N+](=O)[O-])c2)[nH]c1=O`, 8%. As for `Cc1ccc(/C=C/C(=O)NC(=S)Nc2ccc(S(=O)(=O)N=C(N)N)cc2)cc1`, the figure is 63% (active); as for `CC(=O)Oc1ccc(C(=O)Nc2cccc([N+](=O)[O-])c2C)cc1`, 6%; as for `CC(C)(C)c1cc(CCC(=O)NCCNC(=O)C(=O)NCCNC(=O)CCc2cc(C(C)(C)C)c(O)c(C(C)(C)C)c2)cc(C(C)(C)C)c1O`, 55% (active). Take `OCCNCCCOc1cc(Cl)ccc1Cl`: the inhibition is 8%. As for `CCc1nnc(NC(=O)CCCOc2ccc(Cl)cc2C)s1`, the figure is 12%; as for `COc1cccc(OCCCCOc2ccc(Cl)cc2C)c1`, 29%; as for `CCCc1sc(NC(=O)c2ccc(OC)cc2)nc1-c1ccc(Br)cc1`, 42%. As for `Cn1cccc1/C=C1/C(=O)NC(=S)N(c2cccc(Cl)c2)C1=O`, the figure is 31%; as for `O=C(CN1C(=O)/C(=C/c2ccccc2Cl)SC1=S)Nc1nccs1`, 14%; as for `Cc1ccc2c(c1)N(C(=O)c1ccccc1Br)C(C)(C)c1ssc(=S)c1-2`, 33%. As for `Cc1ccc(-n2c(C)cc(/C=C(/C#N)C(=O)Nc3ccc(Cl)cc3)c2C)cc1C`, the figure is 8%; as for `CC/C(=C1\C(=O)N(c2nc3ccccc3s2)N=C1C(F)(F)F)N1CCCCC1`, 5%. As to `O=C(c1cccc(Br)c1)N1N=C(c2ccccc2)CC1(O)C(F)(F)F` (configuration not stated), the inhibition was 50% (active). Then `O=C(Nc1cc(NC(=O)c2cc(Cl)ccc2Cl)ccc1Cl)c1ccccc1`, with 20%; and `Cc1sc(NC(=O)c2cc(Cl)ccc2Cl)c(C#N)c1C`, with 4%; and `Cc1sc(NC(=O)c2ccc(-c3ccccc3)cc2)c(C(N)=O)c1C`, with 13%. Then `CC(C)(C)C(=O)CC(=O)c1ccccc1`, with 10%; and `N#C/C(=C/c1ccc(Cl)cc1)C(=O)Nc1ccc(O)cc1`, with 60% (active); and `COc1cc(OC)cc(C(=O)Nc2ccc3oc(-c4ccc(Cl)c(Cl)c4)nc3c2)c1`, with 56% (active). As for `Cc1ccc(C)c(NCn2nnc3ccccc32)c1`, the figure is 10%.

Consider `O=C1NC(=S)N(c2ccc(Cl)cc2)C(=O)/C1=C/c1ccc(N2CCCC2)o1`, for which the inhibition was 10%.

For `Cc1cc([N+](=O)[O-])ccc1NC(=O)c1c(C)c(C)c(C)c(C)c1C`, the inhibition is 10%. Consider `O=C(c1ccc(I)cc1)N1CCOCC1`, for which the inhibition is 0%. With `Cc1ccc(N(CC(=O)NC2CCCC2)S(=O)(=O)c2ccc(F)cc2)cc1`, the inhibition was 5%. Consider `O=C(Nc1cc(C(=O)Nc2ccccc2-c2ccccc2)cc(C(=O)Nc2ccccc2-c2ccccc2)c1)c1ccc([N+](=O)[O-])cc1`, for which the inhibition was 19%. Then `CC1=NN(c2nc(-c3ccc(Br)cc3)cs2)C(=O)/C1=C\c1ccc2c(c1)OCO2`, with 40%; and `COc1ccc(-c2csc(/C(C#N)=C/c3ccc(O)cc3)n2)cc1OC`, with 24%.
